According to PubChem BioAssay AID1745853 (National Center for Advancing Translational Sciences (NCATS), 2022):
“And” between values parts separate entries of the source, which are not always exact repeats. Equal entries are not always repeated. About 970 (3.9%) of roughly 25,000 compounds were called active. Another 8% or so got no clear call; they are omitted. This is one part of a sample in which actives are shown more often than they occur. The rule behind the calls is not given here.

Assays:
Test in all cases: Primary Screen for Target Class Profiling of Small Molecule Inhibitors of Methyltransferases
[1] = molecular target: Catechol O-methyltransferase (Homo sapiens) (UniProt P21964); details: purified enzyme, MTase-Glo SAH luminescence; activity change, negative = inhibition: at 40 µM, stronger effect = lower value; outcome: 40 uM
Catechol O-methyltransferase (Homo sapiens), sequence (P21964 whole entry, looked up): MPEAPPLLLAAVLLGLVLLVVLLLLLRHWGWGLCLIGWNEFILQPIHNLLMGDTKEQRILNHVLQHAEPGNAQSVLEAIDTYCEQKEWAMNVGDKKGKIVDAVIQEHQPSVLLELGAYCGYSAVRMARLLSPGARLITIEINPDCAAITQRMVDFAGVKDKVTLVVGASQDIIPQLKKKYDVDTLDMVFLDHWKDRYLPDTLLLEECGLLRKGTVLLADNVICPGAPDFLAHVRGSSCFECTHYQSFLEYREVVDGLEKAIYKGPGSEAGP
Description: (§1) PI: Matthew D. Hall Ph.D. and Quinlin M. Hanson Ph.D.
(§2) National Center for Advancing Translational Sciences (NCATS)
(§3) National Institute of Health (NIH), Rockville, MD
(§4) Target class profiling (TCP) is a chemical biology approach amenable to investigating understudied biological targets. TCP is achieved by developing a generalizable assay platform and applying it to screen a curated set of compound libraries against representative members of a target class. Small molecule methyltransferases (SMMTase) are a subclass of methyltransferase that act on metabolites to modulate signaling pathways, metabolize xenobiotics, or balance the available methyl pool. We screened four curated libraries totaling 27,574 unique compounds against the SMMTases nicotinamide N-methyltransferase (NNMT), phenylethanolamine N-methyltransferase (PNMT), histamine N-methyltransferase (HNMT), glycine N-methyltransferase (GNMT), catechol O-methyltransferase (COMT), and guanidinoacetate N-methyltransferase (GAMT). The data generated by this TCP can be leveraged for informed tool molecule development. For example, in the associated publication we identified a chemotype of HNMT-selective inhibitors. Additionally, we identified a putative SMMTase-selective inhibitor with potential as a tool molecule for studying broader methyltransferase biology.
(§5) High-through put screening assays were developed at the National Center for Advancing Translational Science (NCATS) for the enzymes NNMT, PNMT, HNMT, GNMT, COMT, and GAMT. Enzymatic activity was measured as a function of SAM cofactor conversion using the MTase Glo kit (Promega) for all enzymes. All assays were performed in 1536-well format with substrates and SAM concentrations at KM values. Enzyme concentration and assay timing were optimized for 10-20% SAM conversion. Initial screening of 27,574 compounds was done as single-point assays using the highest compound concentration (40 uM). […] These compounds were replated in 11-point dose response and assayed against NNMT, PNMT, HNMT, GNMT, COMT, GAMT, and a counter-assay. The IC50 and efficacy (maximal response) values were determined for each dose-response curve. These values are also accounted for in the area under the curve (AUC) values.
(§6) PROTOCOL TABLE (as described by Inglese J, Shamu CE and Guy RK. 2007)
(§7) SEQUENCE No. (e.g., 1, 2, 3, etc.); […] (e.g., Cells, Incubation, Reagent, etc.); VALUE; DESCRIPTION.
(§8) 1; Reagent; 2 uL; SMMTase Enzyme (2x) in reaction buffer, columns 1- 48.
(§9) 2; Reagent; 1 uL; SAM (4x) in reaction buffer, columns 1-48.
(§10) 3; Controls; 23 nL; DMSO in column 4; sinefungin in DMSO (0 uM - 40 uM) in 7-point 1:2 dilution series (n = 2) in column 2.
(§11) 4; Compounds; 23 nL; Columns 5-48.
(§12) 5; Reagent; 1 uL; Substrate (4x) in reaction buffer, columns 2-48.
(§13) 6; Time; 20-30 min; Incubation.
(§14) 7; Reagent; 1 uL; MTase-Glo reagent (5X), columns 1-48.
(§15) 8; Time; 30 min; Incubation.
(§16) 9; Reagent; 5 uL; MTase-Glo Detection reagent, columns 1-48.
(§17) 10; Time; 30 min; Incubation, luminescence evolution.
(§18) 11; Detection; Luminescence; ViewLux uHTS Microplate Imager (PerkinElmer).
(§19) NOTES (numbers refer to Sequence numbers above)
(§20) 1, 2, 5. White Medium Binding Greiner 1536-well plates (Cat #789175-F, Greiner Bio-One, Monroe, NC); Reaction buffer: 50 mM Tris, pH 8.0, 3 mM MgCl2, 1 mM EDTA, 50 mM NaCl, 1 mM DTT, and 0.1 mg/mL BSA. Evaporation was prevented by covering assay plates with metal lids containing holes to allow gas diffusion.
(§21) 1. Six SMMTase were profiled: HNMT, GNMT, PNMT, COMT, NNMT, GAMT
(§22) 5. The corresponding substrate was used for each enzyme: HNMT - 5.3 uM Histamine; GNMT - >500 uM Glycine; PNMT - 16.2 uM Norephinephrine; COMT - 13.7 uM Norephinephrine; NNMT - 3.8 uM Nicotinamide; GAMT - 2.5 uM Guanidinoacetate.6, 8, 10. Room temperature
(§23) 6. Final reaction conditions: 10 nM COMT, 5 uM SAM, 15 uM norepinephrine, 50 mM Tris, pH 8.0, 3 mM MgCl2, 1 mM EDTA, 50 mM NaCl, 1 mM DTT, and 0.1 mg/mL BSA; refer to tables 2 and S1 for specific timing.
8. […]

[2] = molecular target: Glycine N-methyltransferase (Homo sapiens) (UniProt Q14749); details: purified enzyme, MTase-Glo SAH luminescence; measured here: GNMT inhibition; at 40 µM; stronger effect = lower value
Glycine N-methyltransferase (Homo sapiens), sequence (Q14749 whole entry, looked up): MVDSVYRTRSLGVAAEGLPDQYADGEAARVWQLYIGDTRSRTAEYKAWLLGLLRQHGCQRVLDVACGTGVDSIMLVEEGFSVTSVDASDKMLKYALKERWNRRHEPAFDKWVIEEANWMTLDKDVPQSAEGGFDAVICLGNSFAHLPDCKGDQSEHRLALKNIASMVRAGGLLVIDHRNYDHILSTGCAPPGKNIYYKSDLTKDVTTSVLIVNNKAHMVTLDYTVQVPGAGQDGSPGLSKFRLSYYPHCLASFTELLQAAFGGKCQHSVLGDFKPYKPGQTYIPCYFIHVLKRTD
Description: as §1, §2, §3, §4, §5, §6, §7, §8, §9, §10, §11, §12, §13, §14, §15, §16, §17, §18, §19, §20, §21, §22, §23
8. […]

[3] = molecular target: Guanidinoacetate N-methyltransferase (Homo sapiens) (UniProt Q14353); details: purified enzyme, MTase-Glo SAH luminescence; measured here: GAMT inhibition; at 40 µM; stronger effect = lower value
Description: as §1, §2, §3, §4, §5, §6, §7, §8, §9, §10, §11, §12, §13, §14, §15, §16, §17, §18, §19, §20, §21, §22, §23
8. […]

[4] = molecular target: Histamine N-methyltransferase (Homo sapiens) (UniProt P50135); details: purified enzyme, MTase-Glo SAH luminescence; measured here: HNMT inhibition; at 40 µM; stronger effect = lower value
Histamine N-methyltransferase (Homo sapiens), sequence (P50135 whole entry, looked up): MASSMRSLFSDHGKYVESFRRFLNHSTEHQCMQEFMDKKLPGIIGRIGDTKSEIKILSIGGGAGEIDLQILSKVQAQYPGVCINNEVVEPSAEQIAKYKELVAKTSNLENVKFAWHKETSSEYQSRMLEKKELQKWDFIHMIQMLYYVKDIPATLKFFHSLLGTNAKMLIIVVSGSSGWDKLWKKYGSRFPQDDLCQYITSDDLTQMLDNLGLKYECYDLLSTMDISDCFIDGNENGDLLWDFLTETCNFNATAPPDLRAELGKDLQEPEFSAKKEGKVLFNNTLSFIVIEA
Description: as §1, §2, §3, §4, §5, §6, §7, §8, §9, §10, §11, §12, §13, §14, §15, §16, §17, §18, §19, §20, §21, §22, §23
8. […]

[5] = molecular target: Nicotinamide N-methyltransferase (Homo sapiens) (UniProt P40261); details: purified enzyme, MTase-Glo SAH luminescence; measured here: NNMT inhibition; at 40 µM; stronger effect = lower value
Nicotinamide N-methyltransferase (Homo sapiens), sequence (P40261 whole entry, looked up): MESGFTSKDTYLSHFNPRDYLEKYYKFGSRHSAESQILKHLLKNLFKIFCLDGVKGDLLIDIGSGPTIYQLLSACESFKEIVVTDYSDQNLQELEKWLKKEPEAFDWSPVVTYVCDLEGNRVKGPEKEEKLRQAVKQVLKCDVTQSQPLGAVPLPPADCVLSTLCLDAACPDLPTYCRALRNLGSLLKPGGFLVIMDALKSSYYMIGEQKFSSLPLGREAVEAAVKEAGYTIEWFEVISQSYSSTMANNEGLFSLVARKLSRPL
Description: as §1, §2, §3, §4, §5, §6, §7, §8, §9, §10, §11, §12, §13, §14, §15, §16, §17, §18, §19, §20, §21, §22, §23
8. […]

[6] = molecular target: Phenylethanolamine N-methyltransferase (Homo sapiens) (UniProt P11086); details: purified enzyme, MTase-Glo SAH luminescence; measured here: PNMT inhibition; at 40 µM; stronger effect = lower value
Phenylethanolamine N-methyltransferase (Homo sapiens), sequence (P11086 whole entry, looked up): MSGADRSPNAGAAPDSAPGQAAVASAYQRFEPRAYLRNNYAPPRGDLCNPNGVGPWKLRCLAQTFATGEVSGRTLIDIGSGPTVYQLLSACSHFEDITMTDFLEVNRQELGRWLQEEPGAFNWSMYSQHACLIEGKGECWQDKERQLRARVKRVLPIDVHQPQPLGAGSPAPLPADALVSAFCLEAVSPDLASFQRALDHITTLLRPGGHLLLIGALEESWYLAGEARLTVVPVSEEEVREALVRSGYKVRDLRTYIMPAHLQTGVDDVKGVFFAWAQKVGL
Description: as §1, §2, §3, §4, §5, §6, §7, §8, §9, §10, §11, §12, §13, §14, §15, §16, §17, §18, §19, §20, §21, §22, §23
8. […]
% is set by controls: 0 for no effect and ±100 for the full control effect.

SMILES	activity change, negative = inhibition [1]	activity change, negative = inhibition [2]	activity change, negative = inhibition [3] [%]	activity change, negative = inhibition [4]	activity change, negative = inhibition [5]	activity change, negative = inhibition [6]
C=CCn1c(=O)c2ccc(C(=O)NC(C)C)cc2n2c(=O)n(CC(=O)NCc3ccccc3)nc12	0.329% (inactive)	7.7%	1.61	12.5%	0.93%	4.28%
Cc1cc(Nc2cc(N3CCN(C)CC3)nc(Sc3ccc(NC(=O)C4CC4)cc3)n2)n[nH]1	-3.15% (active)	-71.8%	5.06	-13.3%	-11.1%	-0.531%
COc1ccc(C(=O)N2CCC3(CC2)CCC(O)(CN(C)C)CC3)cc1OC	2.82% (inactive)	-0.206%	-1.89	-18.9%	-5.54%	-1.06%
CCCn1c(=O)c2cc(Cl)ccc2n2c(SCC(=O)Nc3ccc(Cl)cc3)nnc12	-0.206% (inactive)	-6.08%	4.35	1.24%	-3.29%	1.76%
COC1CCN(CC2CCCCCN2C(=O)NCc2ccc(F)cc2)CC1 (configuration not stated)	0.269% (inactive)	-0.541%	-1.47	0.992%	0.892%	-1.43%
CCC(C)(C)NC(=O)c1cccc2c1CCN2C(=O)Nc1ccc(C)cc1	-3.57% (inactive)	-1.49%	-2.95	1.94%	-7.5%	-2.44%
Cn1ccc(Nc2cc3c(cn2)CN(CCc2ccccc2)CCN3)n1	-9.44% (active)	-10.2%	-12.2	-92.8%	-17.5%	-56.1%
Cc1ccc(NC(=O)Cn2nc3n(C(C)C)c(=O)c4ccc(C(=O)NC5CCCCC5)cc4n3c2=O)cc1	2.74% (inactive)	4.18%	4.48	8.87%	1.86%	2.8%
CN(C)CCN(C)[C@H]1[C@@H]2OC[C@@H](O2)[C@@H](NCc2ccc(N(C)C)cc2)[C@@H]1O	2.76% (inactive)	0.488%	1.19	0.035%	-5%	0.902%
CCCS(=O)(=O)NCC1Cn2cccc2C(=O)N1CCOC (configuration not stated)	2.41% (inactive)	0.792%	-0.491	0.026%	-3.41%	0.672%
CC(C)Cn1c(=O)c2ccccc2n2c(=O)n(Cc3ccccc3Cl)nc12	3.16% (inactive)	2.72%	1.02	6.97%	-2.52%	3.52%
COc1ccccc1CNC(=O)c1nn(CC2CC2)c2c1CNCC2	-8.87% (inactive)	-6.08%	-7.04	-9.87%	-14.1%	-12.2%
Cn1c(=O)n(C)c2cc(Nc3nc4ccccc4nc3NS(=O)(=O)c3ccc(Cl)cc3)ccc21	3.8% (inactive)	7.68%	-3.35	-4.47%	0.13%	-6.48%
Cc1cn(CCN2CCN(c3ccccc3-c3cc(C#N)cc(C(=O)NCCCN4CCCC4)c3)CC2)c2ccccc12	-11% (active) and 25.9% (active)	0.523% and -14.2%	12	-86.5% and -77.8%	-17.4% and 7.48%	-1.62% and 35.5%
COCC(=O)Nc1ncncc1-c1noc([C@@H]2CCCN2Cc2cc(OC)c(OC)c(OC)c2)n1	-16.9% (inactive)	-9.35%	-8.08	-8.93%	-16.4%	-12.8%
Cc1ccc(N2C(=O)c3cc4sccc4n3CC2(C)C(=O)NC2CCCCC2C)cc1 (configuration not stated)	-3.6% (inactive)	-2.03%	1.51	-1.92%	-1.16%	-6.83%
Cc1ccc(NC(=O)Cn2nc3n(C(C)C)c(=O)c4ccc(C(=O)NC(C)C)cc4n3c2=O)c(Cl)c1	7.09% (inactive)	7.08%	2.19	7.8%	1.15%	7.43%
CCOC(=O)c1cc(Nc2ccc(C(C)=O)cc2)c2cc(Cl)ccc2n1	-3.11% (inactive)	-4.22%	6.82	0.863%	6.54%	-3.31%
COc1ccc(-c2ncc3c(n2)OCCN(Cc2ccccc2)C3=O)cn1	-3.7% (inactive)	-12%	-5.92	-5.55%	-19.1%	-28.2%
Cn1c(=O)c2ccc(C(=O)NC3CCCCC3)cc2n2c(SCc3cccc(Cl)c3)nnc12	2.97% (inactive)	2.72%	0.691	2.66%	1.84%	5.9%
O=c1c2ccccc2n2c(=O)n(Cc3cccc(F)c3)nc2n1CCc1ccccc1	-1.7% (inactive)	-7.42%	-7.2	8.21%	-7.17%	-9.52%
CN1C(=O)c2cc(C(=O)NCCc3cccs3)nn2CC1(C)C(=O)NCc1ccc(F)cc1 (configuration not stated)	1.71% (inactive)	3.48%	0	-2.18%	9.12%	3.02%
Cc1noc(C)c1S(=O)(=O)NCCC1CN(c2cnn(C)c(=O)c2)CCO1 (configuration not stated)	4.53% (inactive)	-1.17%	-2.35	0.773%	-1.18%	5.68%
CC[C@@H](c1ccc(F)c(F)c1)n1c(C(=O)OC)c(-c2ccno2)[nH]c1=S	6.91% (inactive)	1.62%	4.04	10.6%	-18.4%	-1.86%
CC1(C)CCC(C)(C)c2cc3c(cc21)Sc1ccccc1N=C3c1ccc(C(=O)O)cc1	9.33% (inactive)	1.76%	4.41	11.6%	-26.9%	3.91%
CC(C)(C)c1ccc(S(=O)(=O)NCc2ccc(C(=O)Nc3cccnc3)cc2)cc1	-2.26% (inactive)	-3.93%	-2.21	-1.56%	-14.6%	-7.18%
O=C(NCc1cc2n(n1)CCCN(C1CCCCC1)C2)c1cccc(F)c1	-1.85% (inactive)	-1.07%	-0.04	-13%	-2.3%	3.54%
